# From PubChem BioAssay (NCATS)
# Records with an inconclusive call do not appear. Where a call stands in place of a potency, no number is given. The source made the active and inactive calls. Calls come from the whole dose curve; as a rule, active = well fitted inhibition curve with a large enough effect; inconclusive = small, poorly fitted or top-dose-only effect; inactive = no such curve, though single readings can be large or run the other way. Where a SMILES comes first, the peptide text is derived from it. [ ]: non-standard residue; d: D form. pGlu = O=C1CC[C@@H](C(=O)O)N1; Thz = O=C(O)[C@@H]1CSCN1
# Assay: S16 Schwann cell PMP22 intronic element firefly luciferase assay (AID 624032); note: nearly all actives have a fitted effect of over 30% in size
# Details: S16 rat Schwann cells, PMP22 element FLuc, 24 h; series mostly up to 57.5 µM
# Procedure, shortened: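 Rat S16 Schwann cells stably carrying firefly luciferase driven by a PMP22 intronic element, in 10% FBS, treated 24 h at 37 C. ONE-Glo luminescence normalized to PTC124 control and DMSO (0%); curves classed by r2, magnitude and activity.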
# Potency is the fitted concentration of half-maximal effect.
row,SMILES,Potency
1,Oc1c(Br)cc(Br)c2cccnc12,inactive
2,c1ccc2sc(SSc3nc4ccccc4s3)nc2c1,inactive
3,O=C(O)COc1ccc(C(=O)c2cccs2)c(Cl)c1Cl,inactive
4,CCC1C(=O)OCC1Cc1cncn1C (stereo not given),inactive
5,CCCCCCCCCCCCCCCC(=O)OC(C)C,inactive
6,CC(N)C(=O)OC(C)(C)Cc1ccc(Cl)cc1 (stereo not given),inactive
7,COc1cc(/C=C/C(=O)CC(=O)/C=C/c2ccc(O)c(OC)c2)ccc1O,20.3 µM (active)
8,O=C(OCc1ccccc1)c1ccccc1,inactive
9,COc1ccc(/C=C/C(=O)Nc2ccccc2C(=O)O)cc1OC,inactive
10,CCCCCC[C@@H](O)C/C=C\CCCCCCCC(=O)O,inactive
11,Nc1ccc(O)c(C(=O)O)c1,inactive
12,Cc1ccccc1CNc1ncnc2c1ncn2C1OC(CO)C(O)C1O (stereo not given),inactive
13,CCCCC[C@H](O)/C=C/[C@@H]1[C@@H](C/C=C\CCCC(=O)O)[C@@H](O)C[C@H]1O,inactive
14,Cc1cc(O)c2ccccc2c1O,25.6 µM (active)
15,COC(=O)C1=C(C)NC(C)=C(C(=O)OCC(C)C)C1c1ccccc1[N+](=O)[O-] (stereo not given),32.2 µM (active)
16,CC1(C)S[C@@H]2[C@H](NC(=O)[C@H](NC(=O)N3CCN(S(C)(=O)=O)C3=O)c3ccccc3)C(=O)N2[C@H]1C(=O)O,inactive
17,CN1[C@@H]2CC[C@H]1CC(OC(=O)C(CO)c1ccccc1)C2 (stereo not given in full),inactive
18,O=C(/C=C/c1ccccc1)NCCO,inactive
19,[O-][n+]1ccccc1SSc1cccc[n+]1[O-],0.361 µM (active)
20,N=c1ccn2c(n1)O[C@H]1[C@H](O)[C@@H](CO)O[C@H]12,14.4 µM (active)
21,CN1[C@@H]2CC[C@H]1CC(OC(c1ccccc1)c1ccccc1)C2 (stereo not given in full),inactive
22,CCCCCCCCCCCCCCCCCC(=O)O,inactive
23,O=C(O)c1cc(O)c(O)c(O)c1,inactive
24,CN(C)c1ccc(C(=C2C=CC(=[N+](C)C)C=C2)c2ccccc2)cc1,inactive
25,CC1(C)[C@@H](O)CC[C@]2(C)[C@H]3C(=O)C=C4[C@@H]5C[C@@](C)(C(=O)O)CC[C@]5(C)CC[C@@]4(C)[C@]3(C)CC[C@@H]12,8.09 µM (active)
26,C=C(Nc1ccc(OCC)cc1)Nc1ccc(OCC)cc1,inactive
27,Nc1cc(-c2ccncc2)c[nH]c1=O,inactive
28,O=C(O)/C=C/C(O)c1ccc(Cl)cc1 (stereo not given),inactive
29,O=C1CC[C@@H](C(=O)N2CSC[C@H]2C(=O)O)N1 ([pGlu]-[Thz]-OH),inactive
30,C=CCCCCCCCCC(=O)O,inactive
